# According to publication PMC7862700, “An all-to-all approach to the identification of sequence-specific readers for epigenetic DNA modifications on cytosine”:
# What was measured:
# Experiment in all cases: DAPPL (digital affinity profiling via proximity ligation, sequencing); 10 mM Tris-HCl pH 7.5, 50 mM NaCl, 1 mM DTT, 4% glycerol, room temperature, 30 min; GST-TFs on glutathione beads, 16-mer random dsDNA library, 0.1% formaldehyde crosslink after washing; high values mean tight binding
# FLI1 = target: T1, FLI1 (Homo sapiens, UniProt Q01543 1-452); conditions: protein: recombinant; tags: N-terminal GST; dsDNA, one strand shown
# T1 sequence: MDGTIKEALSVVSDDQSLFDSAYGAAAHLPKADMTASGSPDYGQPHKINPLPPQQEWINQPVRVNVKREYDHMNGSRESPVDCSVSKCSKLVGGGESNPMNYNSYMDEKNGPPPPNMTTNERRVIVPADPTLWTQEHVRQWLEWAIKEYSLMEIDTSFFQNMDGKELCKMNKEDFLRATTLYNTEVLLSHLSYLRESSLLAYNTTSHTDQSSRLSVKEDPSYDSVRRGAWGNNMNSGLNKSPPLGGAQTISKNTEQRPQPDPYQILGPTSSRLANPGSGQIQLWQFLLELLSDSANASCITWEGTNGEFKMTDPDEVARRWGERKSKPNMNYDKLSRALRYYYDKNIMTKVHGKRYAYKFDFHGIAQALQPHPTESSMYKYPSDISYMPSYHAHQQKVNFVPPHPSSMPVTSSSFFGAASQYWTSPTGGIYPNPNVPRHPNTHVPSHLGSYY
# Procedure, shortened: (§1)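 The binding signal reported is, for every hexamer, its read frequency for a factor over its read frequency for the tag-only sample. Reads came from pools of yeast-expressed, GST-fused human transcription factors on glutathione beads, barcoded with DNA and mixed with that sample, which were incubated with 200 nmole of a random double-stranded 16-mer DNA library in Tris/NaCl/DTT/glycerol buffer at room temperature for 30 min. After washing, the pools were crosslinked with 0.1% formaldehyde, proximity-ligated with BsaI/T4 ligase for 1 h at 37 °C, PCR-amplified and sequenced on an Illumina NextSeq500.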
# ELK1 = target: T2, ELK1 (Homo sapiens, UniProt P19419 1-428); conditions: protein: recombinant; tags: N-terminal GST; dsDNA, one strand shown
# T2 sequence: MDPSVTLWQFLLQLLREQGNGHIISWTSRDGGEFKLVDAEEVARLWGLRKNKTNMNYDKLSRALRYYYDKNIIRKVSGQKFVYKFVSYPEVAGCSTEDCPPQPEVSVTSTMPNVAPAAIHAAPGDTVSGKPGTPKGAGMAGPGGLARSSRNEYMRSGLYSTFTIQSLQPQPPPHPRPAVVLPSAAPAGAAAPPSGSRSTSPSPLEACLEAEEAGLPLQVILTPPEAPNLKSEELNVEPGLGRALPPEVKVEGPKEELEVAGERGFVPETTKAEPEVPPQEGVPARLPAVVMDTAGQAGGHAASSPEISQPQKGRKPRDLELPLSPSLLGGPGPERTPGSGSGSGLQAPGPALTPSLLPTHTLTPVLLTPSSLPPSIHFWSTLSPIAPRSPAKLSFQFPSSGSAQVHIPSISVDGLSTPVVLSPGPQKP
# Procedure, shortened: as §1
# GABPA = target: T3, GABPA (Homo sapiens, UniProt Q06546 1-454); conditions: protein: recombinant; tags: N-terminal GST; dsDNA, one strand shown
# T3 sequence: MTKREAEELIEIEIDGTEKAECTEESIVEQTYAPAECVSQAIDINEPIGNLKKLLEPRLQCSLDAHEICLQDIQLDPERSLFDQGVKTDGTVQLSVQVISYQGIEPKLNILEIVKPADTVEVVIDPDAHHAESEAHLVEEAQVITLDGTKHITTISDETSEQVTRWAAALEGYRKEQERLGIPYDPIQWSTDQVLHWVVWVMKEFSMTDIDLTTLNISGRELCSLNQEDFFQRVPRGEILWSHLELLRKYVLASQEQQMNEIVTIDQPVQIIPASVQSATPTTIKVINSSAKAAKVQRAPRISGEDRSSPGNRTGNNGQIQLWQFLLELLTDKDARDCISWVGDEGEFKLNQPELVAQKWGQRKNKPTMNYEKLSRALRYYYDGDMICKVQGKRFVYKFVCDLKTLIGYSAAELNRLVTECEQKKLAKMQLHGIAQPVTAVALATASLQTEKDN
# Procedure, shortened: as §1
# ERG = target: T4, ERG (Homo sapiens, UniProt P11308 1-479); conditions: protein: recombinant; tags: N-terminal GST; dsDNA, one strand shown
# T4 sequence: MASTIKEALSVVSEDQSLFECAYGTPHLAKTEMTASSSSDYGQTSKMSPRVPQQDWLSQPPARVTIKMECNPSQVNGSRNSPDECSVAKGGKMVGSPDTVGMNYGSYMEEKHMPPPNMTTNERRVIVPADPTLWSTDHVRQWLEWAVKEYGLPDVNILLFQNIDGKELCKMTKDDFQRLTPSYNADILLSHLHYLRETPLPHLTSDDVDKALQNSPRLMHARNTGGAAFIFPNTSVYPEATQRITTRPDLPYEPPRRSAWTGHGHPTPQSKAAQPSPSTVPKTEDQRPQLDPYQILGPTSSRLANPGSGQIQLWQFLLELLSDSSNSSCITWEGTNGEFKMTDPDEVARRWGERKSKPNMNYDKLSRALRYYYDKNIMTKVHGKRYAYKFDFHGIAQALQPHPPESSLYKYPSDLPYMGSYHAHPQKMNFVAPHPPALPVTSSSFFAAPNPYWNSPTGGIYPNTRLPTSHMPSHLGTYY
# Procedure, shortened: as §1
# ELF1 = ELF1 (Homo sapiens, UniProt P32519 1-619); conditions: protein: recombinant; tags: N-terminal GST; dsDNA, one strand shown
# Procedure, shortened: as §1
# EHF = target: T5, EHF (Homo sapiens, UniProt Q9NZC4 1-300); conditions: protein: recombinant; tags: N-terminal GST; dsDNA, one strand shown
# T5 sequence: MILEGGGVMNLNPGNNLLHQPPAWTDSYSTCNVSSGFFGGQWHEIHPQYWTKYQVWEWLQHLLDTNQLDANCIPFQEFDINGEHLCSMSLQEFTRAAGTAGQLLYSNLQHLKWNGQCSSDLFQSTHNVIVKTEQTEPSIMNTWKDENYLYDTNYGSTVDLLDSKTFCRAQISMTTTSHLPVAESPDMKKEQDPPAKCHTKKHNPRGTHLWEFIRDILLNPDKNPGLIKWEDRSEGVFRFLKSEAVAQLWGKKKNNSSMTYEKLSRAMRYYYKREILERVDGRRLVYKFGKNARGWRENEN
# Procedure, shortened: as §1
# SPI1 = SPI1 (Homo sapiens, UniProt P17947 1-270); conditions: protein: recombinant; tags: N-terminal GST; dsDNA, one strand shown
# Procedure, shortened: as §1
# SPIB = SPIB (Homo sapiens, UniProt Q01892 1-262); conditions: protein: recombinant; tags: N-terminal GST; dsDNA, one strand shown
# Procedure, shortened: as §1
# ELK3 = target: T6, ELK3 (Homo sapiens, UniProt P41970 1-407); conditions: protein: recombinant; tags: N-terminal GST; dsDNA, one strand shown
# T6 sequence: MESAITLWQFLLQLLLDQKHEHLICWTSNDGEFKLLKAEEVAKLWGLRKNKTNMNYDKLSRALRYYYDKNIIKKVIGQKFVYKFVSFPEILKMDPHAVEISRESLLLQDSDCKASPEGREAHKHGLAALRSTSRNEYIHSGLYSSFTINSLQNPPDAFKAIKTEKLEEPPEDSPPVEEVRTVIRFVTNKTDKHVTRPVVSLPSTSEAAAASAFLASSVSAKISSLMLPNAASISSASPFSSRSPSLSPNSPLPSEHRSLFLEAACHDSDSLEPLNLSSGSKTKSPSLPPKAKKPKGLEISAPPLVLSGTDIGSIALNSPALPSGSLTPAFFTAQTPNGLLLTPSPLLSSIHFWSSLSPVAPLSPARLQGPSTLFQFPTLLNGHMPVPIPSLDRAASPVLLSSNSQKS
# Procedure, shortened: as §1
# FEV = target: T7, FEV (Homo sapiens, UniProt Q99581 1-238); conditions: protein: recombinant; tags: N-terminal GST; dsDNA, one strand shown
# T7 sequence: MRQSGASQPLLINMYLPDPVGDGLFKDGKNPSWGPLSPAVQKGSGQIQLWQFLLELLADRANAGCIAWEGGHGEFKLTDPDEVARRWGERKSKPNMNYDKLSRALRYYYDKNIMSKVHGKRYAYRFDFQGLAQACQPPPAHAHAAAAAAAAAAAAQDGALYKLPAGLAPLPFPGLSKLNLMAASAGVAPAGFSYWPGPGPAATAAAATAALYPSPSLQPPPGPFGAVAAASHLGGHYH
# Procedure, shortened: as §1
# ETV5 = ETV5 (Homo sapiens, UniProt P41161 1-510); conditions: protein: recombinant; tags: N-terminal GST; dsDNA, one strand shown
# Procedure, shortened: as §1
# HSF1 = HSF1 (Homo sapiens, UniProt Q00613 1-529); conditions: protein: recombinant; tags: N-terminal GST; chain copies: 3; dsDNA, one strand shown
# Procedure, shortened: as §1
# SPIC = target: T8, SPIC (Homo sapiens, UniProt Q8N5J4 1-248); conditions: protein: recombinant; tags: N-terminal GST; dsDNA, one strand shown
# T8 sequence: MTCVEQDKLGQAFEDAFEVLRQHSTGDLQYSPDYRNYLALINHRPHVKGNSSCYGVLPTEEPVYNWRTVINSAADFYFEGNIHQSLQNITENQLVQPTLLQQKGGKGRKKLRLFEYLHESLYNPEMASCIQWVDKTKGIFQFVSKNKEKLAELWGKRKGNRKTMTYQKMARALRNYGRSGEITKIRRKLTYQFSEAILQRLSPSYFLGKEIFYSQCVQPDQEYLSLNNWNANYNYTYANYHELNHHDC
# Procedure, shortened: as §1
# ELF4 = ELF4 (Homo sapiens, UniProt Q99607 1-663); conditions: protein: recombinant; tags: N-terminal GST; dsDNA, one strand shown
# Procedure, shortened: as §1
# ELK4 = target: T9, ELK4 (Homo sapiens, UniProt P28324-2 1-405); conditions: protein: recombinant; tags: N-terminal GST; dsDNA, one strand shown
# T9 sequence: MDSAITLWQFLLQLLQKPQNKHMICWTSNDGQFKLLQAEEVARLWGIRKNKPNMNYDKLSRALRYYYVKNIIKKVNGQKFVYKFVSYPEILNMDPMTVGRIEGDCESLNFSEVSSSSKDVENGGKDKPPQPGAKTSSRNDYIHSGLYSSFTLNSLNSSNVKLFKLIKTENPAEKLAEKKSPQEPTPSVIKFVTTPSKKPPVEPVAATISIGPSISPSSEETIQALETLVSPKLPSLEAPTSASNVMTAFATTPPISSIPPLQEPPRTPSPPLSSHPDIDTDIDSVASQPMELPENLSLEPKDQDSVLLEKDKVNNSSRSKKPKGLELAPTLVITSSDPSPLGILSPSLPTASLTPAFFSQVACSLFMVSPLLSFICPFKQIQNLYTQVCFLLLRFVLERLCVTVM
# Procedure, shortened: as §1
# ETV2 = target: T10, ETV2 (Homo sapiens, UniProt O00321 1-342); conditions: protein: recombinant; tags: N-terminal GST; dsDNA, one strand shown
# T10 sequence: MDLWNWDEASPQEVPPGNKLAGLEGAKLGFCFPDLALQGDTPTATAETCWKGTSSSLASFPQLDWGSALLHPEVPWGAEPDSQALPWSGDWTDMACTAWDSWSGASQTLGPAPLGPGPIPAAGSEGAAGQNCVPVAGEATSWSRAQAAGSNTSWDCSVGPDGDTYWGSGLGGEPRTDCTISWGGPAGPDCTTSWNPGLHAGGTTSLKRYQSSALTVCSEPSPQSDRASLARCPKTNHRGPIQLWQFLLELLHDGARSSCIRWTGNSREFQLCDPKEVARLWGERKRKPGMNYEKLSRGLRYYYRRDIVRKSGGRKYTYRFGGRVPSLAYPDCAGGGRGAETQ
# Procedure, shortened: as §1
# CRX = CRX (Homo sapiens, UniProt O43186 1-299); conditions: protein: recombinant; tags: N-terminal GST; dsDNA, one strand shown
# Procedure, shortened: as §1
# ETV1 = ETV1 (Homo sapiens, UniProt P50549 1-477); conditions: protein: recombinant; tags: N-terminal GST; dsDNA, one strand shown
# Procedure, shortened: as §1
# Chain of SPIB (Q01892 whole entry): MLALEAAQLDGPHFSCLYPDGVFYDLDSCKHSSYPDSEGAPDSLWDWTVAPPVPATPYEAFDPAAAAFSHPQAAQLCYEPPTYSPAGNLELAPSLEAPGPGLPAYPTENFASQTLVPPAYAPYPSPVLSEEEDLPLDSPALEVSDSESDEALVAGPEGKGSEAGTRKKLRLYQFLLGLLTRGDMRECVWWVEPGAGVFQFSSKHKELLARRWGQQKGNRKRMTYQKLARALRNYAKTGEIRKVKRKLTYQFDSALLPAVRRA
# Chain of ELF4 (Q99607 whole entry): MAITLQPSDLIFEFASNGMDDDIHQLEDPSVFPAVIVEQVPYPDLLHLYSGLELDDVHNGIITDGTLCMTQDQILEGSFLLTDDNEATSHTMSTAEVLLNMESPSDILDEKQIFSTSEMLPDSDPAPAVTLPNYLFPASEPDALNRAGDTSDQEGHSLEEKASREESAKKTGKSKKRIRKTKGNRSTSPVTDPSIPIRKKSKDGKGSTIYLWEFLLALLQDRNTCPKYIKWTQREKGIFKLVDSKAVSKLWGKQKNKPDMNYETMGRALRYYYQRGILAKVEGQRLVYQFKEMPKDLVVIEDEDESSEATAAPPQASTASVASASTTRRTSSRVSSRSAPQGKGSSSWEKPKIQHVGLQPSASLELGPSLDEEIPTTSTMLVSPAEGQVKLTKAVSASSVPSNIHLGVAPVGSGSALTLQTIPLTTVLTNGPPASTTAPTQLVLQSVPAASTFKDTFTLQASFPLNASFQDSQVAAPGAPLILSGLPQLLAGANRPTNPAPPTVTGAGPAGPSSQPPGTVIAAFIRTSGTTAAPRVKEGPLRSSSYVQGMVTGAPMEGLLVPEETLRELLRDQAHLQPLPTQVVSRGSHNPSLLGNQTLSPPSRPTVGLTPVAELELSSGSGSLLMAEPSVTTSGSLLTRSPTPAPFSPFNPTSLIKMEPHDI
# Chain of HSF1 (Q00613 whole entry): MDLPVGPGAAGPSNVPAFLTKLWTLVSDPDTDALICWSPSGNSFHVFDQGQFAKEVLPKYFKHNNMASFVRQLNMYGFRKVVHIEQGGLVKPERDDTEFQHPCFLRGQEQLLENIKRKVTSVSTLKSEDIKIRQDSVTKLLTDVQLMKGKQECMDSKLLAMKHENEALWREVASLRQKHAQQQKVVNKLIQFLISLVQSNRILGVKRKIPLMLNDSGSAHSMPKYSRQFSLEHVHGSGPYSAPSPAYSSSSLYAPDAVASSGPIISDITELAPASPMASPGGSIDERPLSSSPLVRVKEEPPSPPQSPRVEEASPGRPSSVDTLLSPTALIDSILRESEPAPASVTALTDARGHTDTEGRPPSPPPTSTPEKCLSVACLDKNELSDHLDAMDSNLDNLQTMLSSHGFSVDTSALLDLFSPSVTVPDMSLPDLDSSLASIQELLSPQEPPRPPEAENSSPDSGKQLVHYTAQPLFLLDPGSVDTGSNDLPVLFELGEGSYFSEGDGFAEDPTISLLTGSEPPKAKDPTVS
# Chain of ELF1 (P32519 whole entry): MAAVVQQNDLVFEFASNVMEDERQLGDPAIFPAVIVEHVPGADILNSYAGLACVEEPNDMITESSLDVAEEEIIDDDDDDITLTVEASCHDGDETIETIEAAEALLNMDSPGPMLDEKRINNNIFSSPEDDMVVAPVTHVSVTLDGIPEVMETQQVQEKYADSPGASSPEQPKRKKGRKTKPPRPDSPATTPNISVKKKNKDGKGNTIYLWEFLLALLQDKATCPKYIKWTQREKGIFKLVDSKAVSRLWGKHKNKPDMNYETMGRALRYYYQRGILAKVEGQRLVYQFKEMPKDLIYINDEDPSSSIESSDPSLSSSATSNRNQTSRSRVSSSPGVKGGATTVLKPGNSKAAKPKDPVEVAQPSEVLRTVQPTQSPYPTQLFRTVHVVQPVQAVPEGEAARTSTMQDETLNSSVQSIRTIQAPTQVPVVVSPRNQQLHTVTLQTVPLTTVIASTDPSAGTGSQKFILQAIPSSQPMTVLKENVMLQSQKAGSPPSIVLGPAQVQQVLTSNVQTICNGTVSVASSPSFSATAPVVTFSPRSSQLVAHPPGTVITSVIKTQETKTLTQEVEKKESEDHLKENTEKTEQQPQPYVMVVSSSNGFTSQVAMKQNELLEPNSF
# Chain of ETV1 (P50549 whole entry): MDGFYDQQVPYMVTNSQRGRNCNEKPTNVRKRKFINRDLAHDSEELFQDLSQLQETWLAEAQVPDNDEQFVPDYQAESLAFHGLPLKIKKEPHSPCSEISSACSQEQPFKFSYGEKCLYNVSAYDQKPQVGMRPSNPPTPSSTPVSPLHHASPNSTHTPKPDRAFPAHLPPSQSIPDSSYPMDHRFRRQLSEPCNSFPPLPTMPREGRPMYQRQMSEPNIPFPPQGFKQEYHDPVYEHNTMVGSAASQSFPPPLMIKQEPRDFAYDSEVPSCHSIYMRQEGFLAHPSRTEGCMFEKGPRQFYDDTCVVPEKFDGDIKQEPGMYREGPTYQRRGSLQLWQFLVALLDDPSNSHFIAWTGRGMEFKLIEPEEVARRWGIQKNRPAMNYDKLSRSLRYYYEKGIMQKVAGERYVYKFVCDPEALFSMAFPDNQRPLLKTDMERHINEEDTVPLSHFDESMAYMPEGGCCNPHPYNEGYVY
# Chain of CRX (O43186 whole entry): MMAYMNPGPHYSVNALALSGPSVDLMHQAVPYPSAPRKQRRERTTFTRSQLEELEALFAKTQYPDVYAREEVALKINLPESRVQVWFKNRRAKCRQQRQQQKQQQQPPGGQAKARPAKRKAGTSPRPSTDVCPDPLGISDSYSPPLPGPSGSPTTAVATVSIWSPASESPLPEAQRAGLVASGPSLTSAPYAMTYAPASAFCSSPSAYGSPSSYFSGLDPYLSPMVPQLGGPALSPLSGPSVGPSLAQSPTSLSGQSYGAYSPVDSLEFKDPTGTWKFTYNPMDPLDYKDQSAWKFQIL
# Chain of ETV5 (P41161 whole entry): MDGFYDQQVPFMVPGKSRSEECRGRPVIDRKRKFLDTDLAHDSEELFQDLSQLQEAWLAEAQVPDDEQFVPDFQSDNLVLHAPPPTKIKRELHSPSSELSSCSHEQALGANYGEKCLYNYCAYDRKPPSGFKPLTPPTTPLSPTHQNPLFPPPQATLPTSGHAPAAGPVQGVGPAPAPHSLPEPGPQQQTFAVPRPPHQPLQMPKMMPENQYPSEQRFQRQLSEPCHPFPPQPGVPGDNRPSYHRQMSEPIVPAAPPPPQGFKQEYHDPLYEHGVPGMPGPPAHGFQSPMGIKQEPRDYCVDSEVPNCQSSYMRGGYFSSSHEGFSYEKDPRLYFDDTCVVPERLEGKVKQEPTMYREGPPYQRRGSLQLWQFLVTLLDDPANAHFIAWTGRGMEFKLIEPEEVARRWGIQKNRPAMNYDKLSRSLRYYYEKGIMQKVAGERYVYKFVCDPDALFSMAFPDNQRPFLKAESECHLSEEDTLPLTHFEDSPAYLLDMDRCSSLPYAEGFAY
Sequence,binding signal (FLI1),binding signal (ELK1),binding signal (GABPA),binding signal (ERG),binding signal (ELF1),binding signal (EHF),binding signal (SPI1),binding signal (SPIB),binding signal (ELK3),binding signal (FEV),binding signal (ETV5),binding signal (HSF1),binding signal (SPIC),binding signal (ELF4),binding signal (ELK4),binding signal (ETV2),binding signal (CRX),binding signal (ETV1)
CTCAGA,"1.07 fold enrichment (6-mer frequency, TF over GST control)","1.12 fold enrichment (6-mer frequency, TF over GST control)","1.13 fold enrichment (6-mer frequency, TF over GST control)","1.1 fold enrichment (6-mer frequency, TF over GST control)","1.14 fold enrichment (6-mer frequency, TF over GST control)","1.1 fold enrichment (6-mer frequency, TF over GST control)","1.04 fold enrichment (6-mer frequency, TF over GST control)","1.01 fold enrichment (6-mer frequency, TF over GST control)","1.02 fold enrichment (6-mer frequency, TF over GST control)","1.03 fold enrichment (6-mer frequency, TF over GST control)","1.14 fold enrichment (6-mer frequency, TF over GST control)","1.17 fold enrichment (6-mer frequency, TF over GST control)","1.16 fold enrichment (6-mer frequency, TF over GST control)","1.14 fold enrichment (6-mer frequency, TF over GST control)","1.01 fold enrichment (6-mer frequency, TF over GST control)","1.18 fold enrichment (6-mer frequency, TF over GST control)","1.27 fold enrichment (6-mer frequency, TF over GST control)","1.1 fold enrichment (6-mer frequency, TF over GST control)"
CTTGTT,"1.2 fold enrichment (6-mer frequency, TF over GST control)","1.18 fold enrichment (6-mer frequency, TF over GST control)","1.15 fold enrichment (6-mer frequency, TF over GST control)","1.26 fold enrichment (6-mer frequency, TF over GST control)","1.21 fold enrichment (6-mer frequency, TF over GST control)","1.31 fold enrichment (6-mer frequency, TF over GST control)","1.25 fold enrichment (6-mer frequency, TF over GST control)","1.29 fold enrichment (6-mer frequency, TF over GST control)","1.3 fold enrichment (6-mer frequency, TF over GST control)","1.15 fold enrichment (6-mer frequency, TF over GST control)","1.22 fold enrichment (6-mer frequency, TF over GST control)","1.09 fold enrichment (6-mer frequency, TF over GST control)","1.25 fold enrichment (6-mer frequency, TF over GST control)","1.22 fold enrichment (6-mer frequency, TF over GST control)","1.17 fold enrichment (6-mer frequency, TF over GST control)","1.14 fold enrichment (6-mer frequency, TF over GST control)","1.1 fold enrichment (6-mer frequency, TF over GST control)","1.31 fold enrichment (6-mer frequency, TF over GST control)"
